# Laboratory results published in paper PMC11062922 (Nature Chemical Biology, 2023).
# Read-outs that look alike come from different tables or passages of the source.
# Assays:
# Q6ZSR9 = Q6ZSR9 (human, UniProt Q6ZSR9); details: read-out: apparent Kd, n = 1
# SIK2 = details: read-out: apparent Kd, n = 1
# Q6ZSR9, sequence (Q6ZSR9 whole entry, looked up): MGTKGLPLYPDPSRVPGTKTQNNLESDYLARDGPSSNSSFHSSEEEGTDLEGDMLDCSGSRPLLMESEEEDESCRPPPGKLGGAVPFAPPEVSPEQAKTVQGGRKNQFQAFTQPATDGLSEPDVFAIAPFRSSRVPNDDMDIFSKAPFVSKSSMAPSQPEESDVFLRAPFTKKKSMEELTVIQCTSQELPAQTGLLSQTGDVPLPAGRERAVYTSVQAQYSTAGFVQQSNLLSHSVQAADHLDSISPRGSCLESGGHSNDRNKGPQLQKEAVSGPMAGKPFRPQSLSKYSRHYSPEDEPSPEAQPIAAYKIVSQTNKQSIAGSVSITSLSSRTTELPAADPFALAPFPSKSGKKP
substance,measurement,setting,value
Lestaurtinib,potency estimated from few doses,"Q6ZSR9; compound concentrations:100 nM and 1000 nM (sheet 'Lestaurtinib' of Supplementary Table 1),run:Lestaurtinib_03172_R2,Plate:MR031",54.5 nM
same,potency estimated from few doses,"Q6ZSR9; compound concentrations:100 nM and 1000 nM (sheet 'Lestaurtinib' of Supplementary Table 1),run:Lestaurtinib_03172_R3,Plate:MR031",57.5 nM
same,potency estimated from few doses,"Q6ZSR9; compound concentrations:100 nM and 1000 nM (sheet 'Lestaurtinib' of Supplementary Table 1),run:Lestaurtinib_03252_R1,Plate:MR032",61.3 nM
same,potency estimated from few doses,"Q6ZSR9; compound concentrations:100 nM and 1000 nM (sheet 'Lestaurtinib' of Supplementary Table 1),run:Lestaurtinib_03260_R2,Plate:MR033",113 nM
same,potency estimated from few doses,"Q6ZSR9; compound concentrations:100 nM and 1000 nM (sheet 'Lestaurtinib' of Supplementary Table 1),run:Lestaurtinib_03260_R3,Plate:MR033",79.5 nM
same,potency estimated from few doses,"SIK2; compound concentrations:100 nM and 1000 nM (sheet 'Lestaurtinib' of Supplementary Table 1),run:Lestaurtinib_02339_R2,Plate:MR001",44.6 nM
same,potency estimated from few doses,"SIK2; compound concentrations:100 nM and 1000 nM (sheet 'Lestaurtinib' of Supplementary Table 1),run:Lestaurtinib_02364_R1,Plate:MR002",53.6 nM
same,potency estimated from few doses,"SIK2; compound concentrations:100 nM and 1000 nM (sheet 'Lestaurtinib' of Supplementary Table 1),run:Lestaurtinib_02367_R1,Plate:MR003",51.8 nM
same,potency estimated from few doses,"SIK2; compound concentrations:100 nM and 1000 nM (sheet 'Lestaurtinib' of Supplementary Table 1),run:Lestaurtinib_02367_R2,Plate:MR003",57.3 nM
same,potency estimated from few doses,"SIK2; compound concentrations:100 nM and 1000 nM (sheet 'Lestaurtinib' of Supplementary Table 1),run:Lestaurtinib_02367_R3,Plate:MR003",51.5 nM
same,potency estimated from few doses,"SIK2; compound concentrations:100 nM and 1000 nM (sheet 'Lestaurtinib' of Supplementary Table 1),run:Lestaurtinib_02381_R1,Plate:MR004",56.4 nM
same,potency estimated from few doses,"SIK2; compound concentrations:100 nM and 1000 nM (sheet 'Lestaurtinib' of Supplementary Table 1),run:Lestaurtinib_02381_R2,Plate:MR004",62.4 nM
same,potency estimated from few doses,"SIK2; compound concentrations:100 nM and 1000 nM (sheet 'Lestaurtinib' of Supplementary Table 1),run:Lestaurtinib_02381_R3,Plate:MR004",30.1 nM
same,potency estimated from few doses,"SIK2; compound concentrations:100 nM and 1000 nM (sheet 'Lestaurtinib' of Supplementary Table 1),run:Lestaurtinib_02407_R1,Plate:MR005",50.7 nM
same,potency estimated from few doses,"SIK2; compound concentrations:100 nM and 1000 nM (sheet 'Lestaurtinib' of Supplementary Table 1),run:Lestaurtinib_02407_R2,Plate:MR005",52.5 nM
same,potency estimated from few doses,"SIK2; compound concentrations:100 nM and 1000 nM (sheet 'Lestaurtinib' of Supplementary Table 1),run:Lestaurtinib_02422_R2,Plate:MR006",9.74 nM
same,potency estimated from few doses,"SIK2; compound concentrations:100 nM and 1000 nM (sheet 'Lestaurtinib' of Supplementary Table 1),run:Lestaurtinib_02422_R3,Plate:MR006",52.6 nM
same,potency estimated from few doses,"SIK2; compound concentrations:100 nM and 1000 nM (sheet 'Lestaurtinib' of Supplementary Table 1),run:Lestaurtinib_02437_R1,Plate:MR007",50.6 nM
same,potency estimated from few doses,"SIK2; compound concentrations:100 nM and 1000 nM (sheet 'Lestaurtinib' of Supplementary Table 1),run:Lestaurtinib_02437_R3,Plate:MR007",7.45 nM
same,potency estimated from few doses,"SIK2; compound concentrations:100 nM and 1000 nM (sheet 'Lestaurtinib' of Supplementary Table 1),run:Lestaurtinib_02438_R2,Plate:MR008",41.4 nM
same,potency estimated from few doses,"SIK2; compound concentrations:100 nM and 1000 nM (sheet 'Lestaurtinib' of Supplementary Table 1),run:Lestaurtinib_02438_R3,Plate:MR008",34.7 nM
same,potency estimated from few doses,"SIK2; compound concentrations:100 nM and 1000 nM (sheet 'Lestaurtinib' of Supplementary Table 1),run:Lestaurtinib_02443_R1,Plate:MR009",49.3 nM
same,potency estimated from few doses,"SIK2; compound concentrations:100 nM and 1000 nM (sheet 'Lestaurtinib' of Supplementary Table 1),run:Lestaurtinib_02443_R2,Plate:MR009",51 nM
same,potency estimated from few doses,"SIK2; compound concentrations:100 nM and 1000 nM (sheet 'Lestaurtinib' of Supplementary Table 1),run:Lestaurtinib_02443_R3,Plate:MR009",51.1 nM
same,potency estimated from few doses,"SIK2; compound concentrations:100 nM and 1000 nM (sheet 'Lestaurtinib' of Supplementary Table 1),run:Lestaurtinib_02473_R2,Plate:MR010",44.2 nM
same,potency estimated from few doses,"SIK2; compound concentrations:100 nM and 1000 nM (sheet 'Lestaurtinib' of Supplementary Table 1),run:Lestaurtinib_02473_R3,Plate:MR010",30.1 nM
same,potency estimated from few doses,"SIK2; compound concentrations:100 nM and 1000 nM (sheet 'Lestaurtinib' of Supplementary Table 1),run:Lestaurtinib_02482_R2,Plate:MR011",52.3 nM
same,potency estimated from few doses,"SIK2; compound concentrations:100 nM and 1000 nM (sheet 'Lestaurtinib' of Supplementary Table 1),run:Lestaurtinib_02482_R3,Plate:MR011",44.9 nM
same,potency estimated from few doses,"SIK2; compound concentrations:100 nM and 1000 nM (sheet 'Lestaurtinib' of Supplementary Table 1),run:Lestaurtinib_02487_R2,Plate:MR012",47.8 nM
same,potency estimated from few doses,"SIK2; compound concentrations:100 nM and 1000 nM (sheet 'Lestaurtinib' of Supplementary Table 1),run:Lestaurtinib_02487_R3,Plate:MR012",59.5 nM
same,potency estimated from few doses,"SIK2; compound concentrations:100 nM and 1000 nM (sheet 'Lestaurtinib' of Supplementary Table 1),run:Lestaurtinib_02496_R1,Plate:MR013",44.2 nM
same,potency estimated from few doses,"SIK2; compound concentrations:100 nM and 1000 nM (sheet 'Lestaurtinib' of Supplementary Table 1),run:Lestaurtinib_02496_R3,Plate:MR013",40.2 nM
same,potency estimated from few doses,"SIK2; compound concentrations:100 nM and 1000 nM (sheet 'Lestaurtinib' of Supplementary Table 1),run:Lestaurtinib_02566_R2,Plate:MR014",48.9 nM
same,potency estimated from few doses,"SIK2; compound concentrations:100 nM and 1000 nM (sheet 'Lestaurtinib' of Supplementary Table 1),run:Lestaurtinib_02566_R3,Plate:MR014",62.6 nM
same,potency estimated from few doses,"SIK2; compound concentrations:100 nM and 1000 nM (sheet 'Lestaurtinib' of Supplementary Table 1),run:Lestaurtinib_02572_R1,Plate:MR015",46 nM
same,potency estimated from few doses,"SIK2; compound concentrations:100 nM and 1000 nM (sheet 'Lestaurtinib' of Supplementary Table 1),run:Lestaurtinib_02572_R2,Plate:MR015",51.5 nM
same,potency estimated from few doses,"SIK2; compound concentrations:100 nM and 1000 nM (sheet 'Lestaurtinib' of Supplementary Table 1),run:Lestaurtinib_02572_R3,Plate:MR015",51.6 nM
same,potency estimated from few doses,"SIK2; compound concentrations:100 nM and 1000 nM (sheet 'Lestaurtinib' of Supplementary Table 1),run:Lestaurtinib_02577_R1,Plate:MR016",51.5 nM
same,potency estimated from few doses,"SIK2; compound concentrations:100 nM and 1000 nM (sheet 'Lestaurtinib' of Supplementary Table 1),run:Lestaurtinib_02577_R2,Plate:MR016",44.8 nM
same,potency estimated from few doses,"SIK2; compound concentrations:100 nM and 1000 nM (sheet 'Lestaurtinib' of Supplementary Table 1),run:Lestaurtinib_02577_R3,Plate:MR016",46.9 nM
same,potency estimated from few doses,"SIK2; compound concentrations:100 nM and 1000 nM (sheet 'Lestaurtinib' of Supplementary Table 1),run:Lestaurtinib_02584_R1,Plate:MR017",51 nM
same,potency estimated from few doses,"SIK2; compound concentrations:100 nM and 1000 nM (sheet 'Lestaurtinib' of Supplementary Table 1),run:Lestaurtinib_02584_R2,Plate:MR017",49.6 nM
